Screening data as filed in PubChem.
p53ts 32C tox = kills p53ts cells at the permissive temperature. H1299-p53A138V at 32C, ATP luminescence viability, 24 h. Potency, µM (titrated, usually from 46.1 µM), for the others: top-dose activity change, negative = cytotoxicity, most hits filed as cytotoxic. 130,000 compounds, 0.93% hits. AID 924;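 note: potency is the fitted concentration of half-maximal effect; 0% = DMSO and -100% = full killing by reference compound; nearly all actives have a fitted effect of over 55% in size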
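ATP-content luminescence (ATPlite) read-out after 24 h compound exposure at 32C in H1299-p53A138V cells (600/well). Tested up to 46 uM. Normalized to DMSO (0%) and 100 uM tamoxifen (100% killing); Hill-fit AC50.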
ERK AVP block = blocks ERK signaling stimulated by vasopressin; HEK293-V1b, vasopressin-stimulated pERK AlphaScreen; Potency, µM (doses to about 57.5 µM), without a hit: top-dose activity, negative = inhibition, hits mostly inhibitors; 72,000 compounds, 0.99% hits; note: potency is the fitted concentration of half-maximal effect; % is set by controls: 0 for no effect and ±100 for the full control effect; nearly all actives have a fitted effect of over 55% in size
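V1b-HEK293 cells; cpd 30 min 37C; 25 nM vasopressin 5 min; lyse 10 min; AlphaScreen beads 5 hr RT. Normalized to DMSO basal and 25 nM vasopressin; AC50 by Hill fit.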
Tau filament bind = tau filament binding | P10636 | recombinant tau filaments, thioflavin S fluorescence, 15 h; filaments grown with octadecylsulfate alongside compound | Potency, µM (top dose mostly 57.1 µM), inactives show at the highest dose activity change, negative = inhibition | 71,000 compounds, 2% hits;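 note: potency is the fitted concentration of half-maximal effect; % is set by controls: 0 for no effect and ±100 for the full control effect; actives lower thioflavin S fluorescence by blocking filaments or displacing dye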
Target sequence (P10636 whole entry, looked up): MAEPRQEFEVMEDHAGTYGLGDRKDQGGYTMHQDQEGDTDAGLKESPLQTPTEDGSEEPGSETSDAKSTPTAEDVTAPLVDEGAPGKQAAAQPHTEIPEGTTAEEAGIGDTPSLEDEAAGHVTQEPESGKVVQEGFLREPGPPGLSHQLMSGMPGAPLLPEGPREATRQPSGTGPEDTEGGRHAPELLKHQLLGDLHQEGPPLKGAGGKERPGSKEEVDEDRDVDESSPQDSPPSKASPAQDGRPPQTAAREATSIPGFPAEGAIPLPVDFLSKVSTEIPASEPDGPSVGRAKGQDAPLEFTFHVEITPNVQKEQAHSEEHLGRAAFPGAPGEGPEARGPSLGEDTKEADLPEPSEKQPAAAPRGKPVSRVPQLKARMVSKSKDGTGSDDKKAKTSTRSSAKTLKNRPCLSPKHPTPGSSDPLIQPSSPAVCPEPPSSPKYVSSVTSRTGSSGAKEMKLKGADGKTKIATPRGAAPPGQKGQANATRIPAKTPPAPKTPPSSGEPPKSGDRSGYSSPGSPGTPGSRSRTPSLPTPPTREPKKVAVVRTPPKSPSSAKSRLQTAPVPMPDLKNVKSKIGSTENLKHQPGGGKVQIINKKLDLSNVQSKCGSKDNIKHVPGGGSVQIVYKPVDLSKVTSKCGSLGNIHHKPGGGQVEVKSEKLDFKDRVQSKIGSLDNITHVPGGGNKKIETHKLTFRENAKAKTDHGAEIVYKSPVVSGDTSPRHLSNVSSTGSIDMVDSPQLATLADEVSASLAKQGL
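Read-out: ThS fluorescence, 450 nm excitation/510 nm emission; lower signal marks blocked filament formation or displaced dye. Tau at 1 uM with 30 uM ODS, 10 uM ThS, 5 mM DTT, 100 mM NaCl, 10 mM HEPES pH 7.4; 15 h, 37 C.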
Pol III holo inh = inhibitors of bacterial DNA polymerase III holoenzyme | reconstituted DNA polymerase III holoenzyme replication, biochemical | Potency, µM (doses to about 57.1 µM), for the others: at the top dose activity change, negative = inhibition | 71,000 compounds, 0.25% hits | AID 603; note: potency is the fitted concentration of half-maximal effect; % is set by controls: 0 for no effect and ±100 for the full control effect
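Reconstituted *E. coli* holoenzyme (0.35 nM Pol III, 1 nM beta, 154 nM SSB, 2 nM primase) was preincubated with compound for 15 min at RT. Synthesis on 1.4 nM ssM13Gori ran 35 min, then was stopped with PicoGreen/EDTA and read as dsDNA fluorescence.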
p53ts 39C tox = cytotoxicity in p53ts cells at nonpermissive temperature; H1299-p53A138V viability at 39C, ATP luminescence, 24 h; Potency, µM (titrated, usually from 46.1 µM), for the others: at the top dose activity change, negative = cell killing, most hits filed as cytotoxic; 130,000 compounds, 1.5% hits; AID 902; note: potency is the fitted concentration of half-maximal effect; % is set by controls: 0 for no effect and ±100 for the full control effect; nearly all actives have a fitted effect of over 55% in size
TsaE inh = displaces an ADP probe from E. coli YjeE (TsaE). P0AF67. purified YjeE enzyme, qHTS inhibition assay. Potency, µM. 71,000 compounds, 0.05% hits
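Purified YjeE (10 uM) with BODIPY Texas Red-labeled ADP probe (2 uM); compounds pin-transferred, 15 min at room temperature. Binding inhibition read as decreased fluorescence polarization; ADP titration as control.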
tau ThS displ = tau filament binding by ThS displacement; shares compounds with Tau filament bind; recombinant tau filaments, Thioflavin S fluorescence displacement; Potency, µM; 60 compounds, 40% hits; calls by dose curve
aSyn ThS bind = compounds binding human alpha-synuclein fibrils, displacing Thioflavin S; Potency, µM; 60 compounds, 40% hits; shares compounds with Tau filament bind; recombinant alpha-synuclein fibrils, ThS fluorescence displacement; AID 937; calls by dose curve
Abeta ThS displ = displaces Thioflavin S from Abeta1-42 fibrils. shares compounds with Tau filament bind. AID 956. Abeta1-42 fibrillization, thioflavin S fluorescence, overnight 37 C. 60 compounds, 50% hits. Potency, µM; calls by dose curve
An asterisk follows results filed as active; i = inactive; u = inconclusive; x = no result given; [ ] = dose if it differs, or a comment. Sampled rows, rich in hits. Any-hit rate of the full collection: about 3.2%. Unless noted, calls come from the whole dose curve; as a rule, active = well fitted curve in the direction sought with a large enough effect; inconclusive = small, poorly fitted or top-dose-only effect, or another doubt; inactive = no such curve, though single readings can be large; an effect the other way counts as inactive or inconclusive.

SMILES	p53ts 32C tox	ERK AVP block	Tau filament bind	Pol III holo inh	p53ts 39C tox	TsaE inh	tau ThS displ	aSyn ThS bind	Abeta ThS displ
CCOc1ccccc1NC(=O)N1CCN(Cc2cc(=O)n3nc(-c4ccc(C)cc4)sc3n2)CC1	-10%	x	x	x	-13%	x	x	x	x
Cc1ccc(Cl)cc1	-5%[1.84 µM]	7%	4%	-6%	14%	i	x	x	x
CCOC(=O)N1CCc2c(sc3c2C(=O)NC(c2ccc(-c4ccc(Cl)cc4)o2)N3)C1 (stereo not given)	-17%	-2%	0.63µM*	6%	6%	i	i	i	i
Nc1c(N=Nc2ccc(-c3ccc(N=Nc4cc(S(=O)(=O)O)c5ccccc5c4N)cc3)cc2)cc(S(=O)(=O)O)c2ccccc12	x	x	x	x	x	x	0.29µM*	0.42µM*	2.4µM*
CN(C)c1ccc(/C=C2/C(=O)Nc3ccccc32)cc1	10µM*	16µM*	1µM*	-8%	10µM*	i	0.99µM*	1.4µM*	0.67µM*
CCCCOc1ccc(C(=O)Nc2ccc(N3CCN(C)CC3)cc2)cc1	13%	-6%	1µM*	1%	16%	i	u	i	i
COc1cccc2c1C(=N)c1c(O)c3c(c(O)c1C2=O)C[C@](O)(C(C)=O)C[C@@H]3O[C@H]1C[C@H](N)[C@@H](O)[C@H](C)O1	u	-19%[11.5 µM]	1.3µM*	3.2µM*	u	i	1.8µM*	2µM*	0.68µM*
Cc1cc(-c2ccc(N=Nc3ccc4c(S(=O)(=O)O)cc(S(=O)(=O)O)c(N)c4c3O)c(C)c2)ccc1N=Nc1ccc2c(S(=O)(=O)O)cc(S(=O)(=O)O)c(N)c2c1O	13µM*	25µM*	3.2µM*	7.9µM*	16µM*	79µM*	0.19µM*	0.77µM*	0.92µM*
COCCn1c(C)cc(C(=O)CSc2nncn2-c2ccccc2)c1C	u	5%	1%	-2%	u	i	x	x	x
CC(=O)OCCNc1cc(N2CCN(C)CC2)c2noc3c2c1C(=O)c1ccccc1-3	-9%	16µM*	3.2µM*	5%	-17%	i	3µM*	2.7µM*	1.3µM*
CCCCn1c2nc3ccccc3nc2c2c(=N)oc(C)nc21	3%	9%	285%	-7%	-2%	i	x	x	x
CCOC(=O)C1CCN(S(=O)(=O)c2cccc3nonc23)CC1	-3%	24%	-11%	2%	11%	i	i	i	i
Oc1c(CN2CCOCC2)cc(COCc2ccccc2)c2cccnc12	u	2%	-48%	0%	u	i	i	u	i
Nc1ccccc1-c1nc2ccccc2[nH]1	-24%	-4%	-1%	-6%	-29%	i	x	x	x
CC(=O)OC[C@@H]1O[C@@H](O/N=C2/C[C@@H](O)[C@@H](O)[C@@H]3[C@@H]4C(=O)N(c5cccc(Oc6ccccc6)c5)C(=O)[C@H]4CC[C@H]23)[C@H](OC(C)=O)[C@H](OC(C)=O)[C@@H]1OC(C)=O	-1%[9.22 µM]	6%[11.5 µM]	x	x	5%[9.22 µM]	x	x	x	x
Oc1ccccc1C(Sc1nc2ccccc2s1)Sc1nc2ccccc2s1	-6%[9.22 µM]	5%[11.5 µM]	6%[11.4 µM]	-11%[11.4 µM]	16%[9.22 µM]	i	x	x	x
CN(C)c1ccc(NC(=S)c2ccccn2)cc1	1.6µM*	16µM*	5µM*	-1%	2.5µM*	i	7.1µM*	8.9µM*	6.2µM*
CC(C)c1ccc(NC(=O)c2ccc3c(c2)CCN3S(=O)(=O)c2ccccc2)cc1	-6%	x	x	x	-24%	x	x	x	x
Cc1cc(NC(=O)c2cc3nc(C4CC4)cc(C(F)(F)F)n3n2)no1	-3%	-2%	-7%	-5%	3%	i	u	i	u
COC(=O)C/C=C\[C@@H](C)[C@@H](/C=N\O[C@@H](C)CN1CCCc2nc(C)c(C)cc21)OC	2%[9.22 µM]	14%[11.5 µM]	x	x	-5%[9.22 µM]	x	x	x	x
Cc1cc(Nc2ccccc2Cl)n2nc(-c3ccco3)nc2n1	-7%	x	x	x	-15%	x	x	x	x
CCOc1cc2[nH]c(=O)n(CCCCC(=O)NC3CCCCC3)c(=O)c2cc1OCC	2%	49%	-39%	4%	-3%	i	i	i	i
Nc1ccc(Nc2ccccc2N)cc1	u	-4%	-120%	-8%	u	i	2.8µM*	2.3µM*	2µM*
Cc1ccc(NC(=O)CCn2c(=O)c3cccn3c3ccccc32)cc1Cl	-4%	x	x	x	-17%	x	x	x	x
Cc1cc(C(=O)Nc2ccc(N3CCOCC3)cc2)c2ccccc2n1	-7%	-14%	7.9µM*	2%	-5%	i	i	i	i
N#CC(=NCCO)C1=C(O)c2ccccc2C1=O	u	19%[11.5 µM]	-2%[11.4 µM]	1%[11.4 µM]	-16%[9.22 µM]	i	x	x	x
CN1c2cccc3cccc(c23)N(C)C1(C)C	2%	5%	-81%	-1%	-2%	i	i	u	u
COc1cccc(N2CCN(Cc3cc(=O)oc4cc(C)ccc34)CC2)c1	1%	x	x	x	-17%	x	x	x	x
CCOc1ccccc1NC(=O)c1ccc2c(Cl)c3c(nc2c1)CCCC3	-12%	x	x	x	-21%	x	x	x	x
N#CC(C(=O)NCCc1ccccc1)c1nc2ccccc2nc1N1CCCCC1 (stereo not given)	3%	13%	-5%	-4%	15%	i	u	u	u
